From the supplement of paper PMC11732987, “Enantioselective OTUD7B fragment discovery through chemoproteomics screening and high-throughput optimisation” (Communications Chemistry, 2025)

What was measured:
Test in all cases: log2 ratio of Biotin-Ahx-Ub-VS probe labelling (fragment/DMSO); higher = less target engagement (more negative = stronger competition), active = hit call of the paper (q ≤ 0.05, log2 ratio ≤ -1)
Conditions in all cases: compound concentration: 200 uM; treatment time: 3 h
USP42 = biological target: T1, USP42 (UniProt Q9H9J4)
T1 sequence (whole entry): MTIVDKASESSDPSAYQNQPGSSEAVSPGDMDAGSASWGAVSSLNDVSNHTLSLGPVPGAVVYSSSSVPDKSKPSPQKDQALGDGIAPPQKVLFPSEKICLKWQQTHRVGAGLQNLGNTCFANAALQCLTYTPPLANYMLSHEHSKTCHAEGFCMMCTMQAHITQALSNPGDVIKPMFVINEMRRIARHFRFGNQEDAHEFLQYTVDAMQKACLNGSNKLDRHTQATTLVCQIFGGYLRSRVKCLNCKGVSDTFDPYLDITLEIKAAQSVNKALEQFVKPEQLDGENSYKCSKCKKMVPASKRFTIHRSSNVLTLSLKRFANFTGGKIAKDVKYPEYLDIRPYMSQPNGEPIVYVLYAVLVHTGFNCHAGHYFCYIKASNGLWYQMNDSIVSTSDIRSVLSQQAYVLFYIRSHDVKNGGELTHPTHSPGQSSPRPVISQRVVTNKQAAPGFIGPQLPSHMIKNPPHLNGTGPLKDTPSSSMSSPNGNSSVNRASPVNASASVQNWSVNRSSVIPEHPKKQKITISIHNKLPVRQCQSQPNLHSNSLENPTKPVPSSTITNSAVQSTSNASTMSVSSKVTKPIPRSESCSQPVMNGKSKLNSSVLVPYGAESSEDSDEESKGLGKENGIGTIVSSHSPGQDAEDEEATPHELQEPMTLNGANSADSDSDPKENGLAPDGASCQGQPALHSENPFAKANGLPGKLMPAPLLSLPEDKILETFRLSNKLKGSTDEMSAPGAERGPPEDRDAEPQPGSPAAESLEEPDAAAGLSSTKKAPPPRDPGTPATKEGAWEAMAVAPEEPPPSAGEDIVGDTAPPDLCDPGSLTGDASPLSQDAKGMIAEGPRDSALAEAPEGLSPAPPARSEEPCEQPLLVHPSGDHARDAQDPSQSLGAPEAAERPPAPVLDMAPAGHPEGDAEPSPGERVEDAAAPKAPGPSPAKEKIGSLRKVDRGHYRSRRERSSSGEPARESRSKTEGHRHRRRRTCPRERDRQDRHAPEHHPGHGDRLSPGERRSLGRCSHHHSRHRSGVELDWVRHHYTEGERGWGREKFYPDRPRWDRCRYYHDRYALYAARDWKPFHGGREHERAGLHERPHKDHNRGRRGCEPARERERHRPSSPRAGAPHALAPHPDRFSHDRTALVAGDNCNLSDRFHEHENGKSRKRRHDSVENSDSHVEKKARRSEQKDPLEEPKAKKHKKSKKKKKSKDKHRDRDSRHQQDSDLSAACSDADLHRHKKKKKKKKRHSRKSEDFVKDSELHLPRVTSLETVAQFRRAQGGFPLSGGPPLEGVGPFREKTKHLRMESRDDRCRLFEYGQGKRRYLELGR
In short: (§1)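 Global-median-normalised Spectronaut label-free quantities were compared by unpaired t-test, and values are average log2 ratios of fragment over vehicle. Only proteins with ≥2 unique peptides were used. HEK293T lysate (495 µg per sample) was treated in triplicate with fragment at 200 µM or vehicle for 3 h and then with Biotin-Ahx-Ub-VS at 0.5 µM final for 1 h. Labelled DUBs were then NeutrAvidin-enriched, digested with LysC and trypsin, and run by diaPASEF LC-MS/MS.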

USP46 = USP46 (UniProt P62068)
In short: as §1

USP47 = biological target: T2, USP47 (UniProt Q96K76)
T2 sequence (whole entry): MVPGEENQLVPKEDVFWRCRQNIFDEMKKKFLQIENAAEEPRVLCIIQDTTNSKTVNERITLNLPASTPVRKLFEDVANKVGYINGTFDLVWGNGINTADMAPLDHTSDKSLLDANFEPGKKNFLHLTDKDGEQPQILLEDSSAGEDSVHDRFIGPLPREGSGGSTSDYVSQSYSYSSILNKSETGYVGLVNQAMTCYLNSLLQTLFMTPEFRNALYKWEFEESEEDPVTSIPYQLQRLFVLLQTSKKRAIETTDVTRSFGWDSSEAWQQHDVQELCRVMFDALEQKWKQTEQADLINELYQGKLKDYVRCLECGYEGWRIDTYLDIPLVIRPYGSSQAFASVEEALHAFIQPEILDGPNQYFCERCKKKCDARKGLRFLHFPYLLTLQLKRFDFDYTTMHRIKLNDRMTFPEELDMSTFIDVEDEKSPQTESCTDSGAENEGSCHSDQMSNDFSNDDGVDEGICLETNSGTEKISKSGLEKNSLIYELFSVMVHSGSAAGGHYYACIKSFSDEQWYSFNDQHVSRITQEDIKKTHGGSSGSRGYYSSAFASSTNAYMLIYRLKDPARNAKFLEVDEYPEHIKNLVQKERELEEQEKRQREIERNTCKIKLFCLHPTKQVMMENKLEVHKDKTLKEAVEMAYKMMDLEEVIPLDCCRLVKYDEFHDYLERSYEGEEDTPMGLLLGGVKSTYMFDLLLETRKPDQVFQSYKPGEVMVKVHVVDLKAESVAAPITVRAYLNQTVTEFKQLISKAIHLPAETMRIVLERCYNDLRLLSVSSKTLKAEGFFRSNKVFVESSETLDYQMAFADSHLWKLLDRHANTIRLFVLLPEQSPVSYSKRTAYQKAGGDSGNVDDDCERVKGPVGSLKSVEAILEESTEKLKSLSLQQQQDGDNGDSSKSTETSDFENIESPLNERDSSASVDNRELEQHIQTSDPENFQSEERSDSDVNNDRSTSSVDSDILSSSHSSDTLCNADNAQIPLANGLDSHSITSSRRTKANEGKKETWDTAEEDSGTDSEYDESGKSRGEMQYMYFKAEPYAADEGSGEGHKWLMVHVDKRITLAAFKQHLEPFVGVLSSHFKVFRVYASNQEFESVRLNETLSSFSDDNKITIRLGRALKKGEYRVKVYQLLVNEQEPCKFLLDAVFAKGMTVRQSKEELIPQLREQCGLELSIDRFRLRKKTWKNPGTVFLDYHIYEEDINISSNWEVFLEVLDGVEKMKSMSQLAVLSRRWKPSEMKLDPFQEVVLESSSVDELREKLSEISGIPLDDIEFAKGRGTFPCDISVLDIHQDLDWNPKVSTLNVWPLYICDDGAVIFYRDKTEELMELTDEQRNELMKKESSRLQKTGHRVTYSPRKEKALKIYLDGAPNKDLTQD
In short: as §1

USP48 = biological target: T3, USP48 (UniProt Q86UV5)
T3 sequence (whole entry): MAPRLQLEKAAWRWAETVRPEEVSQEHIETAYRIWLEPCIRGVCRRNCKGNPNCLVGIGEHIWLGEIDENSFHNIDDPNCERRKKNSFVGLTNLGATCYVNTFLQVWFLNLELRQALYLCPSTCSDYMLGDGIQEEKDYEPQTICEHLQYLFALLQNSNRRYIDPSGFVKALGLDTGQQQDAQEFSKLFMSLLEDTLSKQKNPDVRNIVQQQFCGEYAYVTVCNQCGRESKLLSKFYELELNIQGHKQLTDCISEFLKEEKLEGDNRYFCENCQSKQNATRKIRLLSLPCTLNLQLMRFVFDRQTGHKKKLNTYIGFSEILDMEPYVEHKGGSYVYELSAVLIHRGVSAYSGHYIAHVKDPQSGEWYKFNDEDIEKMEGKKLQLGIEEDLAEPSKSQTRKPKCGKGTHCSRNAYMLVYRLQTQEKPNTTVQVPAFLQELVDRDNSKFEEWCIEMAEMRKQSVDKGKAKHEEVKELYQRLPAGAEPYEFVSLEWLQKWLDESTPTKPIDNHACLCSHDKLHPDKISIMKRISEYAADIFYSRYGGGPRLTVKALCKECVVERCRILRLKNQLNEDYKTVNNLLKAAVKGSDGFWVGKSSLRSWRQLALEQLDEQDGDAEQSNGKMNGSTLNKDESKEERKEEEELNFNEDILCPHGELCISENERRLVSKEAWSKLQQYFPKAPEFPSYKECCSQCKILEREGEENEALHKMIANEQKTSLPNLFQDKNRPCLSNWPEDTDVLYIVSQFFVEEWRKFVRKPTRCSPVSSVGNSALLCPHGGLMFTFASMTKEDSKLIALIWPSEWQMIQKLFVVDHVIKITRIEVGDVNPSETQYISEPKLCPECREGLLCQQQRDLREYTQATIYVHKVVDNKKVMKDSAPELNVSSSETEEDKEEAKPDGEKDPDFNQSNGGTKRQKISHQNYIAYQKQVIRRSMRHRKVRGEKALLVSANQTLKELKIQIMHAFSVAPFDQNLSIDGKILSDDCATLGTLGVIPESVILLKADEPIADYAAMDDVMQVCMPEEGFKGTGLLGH
In short: as §1

USP5 = biological target: T4, USP5 (UniProt P45974)
T4 sequence (whole entry): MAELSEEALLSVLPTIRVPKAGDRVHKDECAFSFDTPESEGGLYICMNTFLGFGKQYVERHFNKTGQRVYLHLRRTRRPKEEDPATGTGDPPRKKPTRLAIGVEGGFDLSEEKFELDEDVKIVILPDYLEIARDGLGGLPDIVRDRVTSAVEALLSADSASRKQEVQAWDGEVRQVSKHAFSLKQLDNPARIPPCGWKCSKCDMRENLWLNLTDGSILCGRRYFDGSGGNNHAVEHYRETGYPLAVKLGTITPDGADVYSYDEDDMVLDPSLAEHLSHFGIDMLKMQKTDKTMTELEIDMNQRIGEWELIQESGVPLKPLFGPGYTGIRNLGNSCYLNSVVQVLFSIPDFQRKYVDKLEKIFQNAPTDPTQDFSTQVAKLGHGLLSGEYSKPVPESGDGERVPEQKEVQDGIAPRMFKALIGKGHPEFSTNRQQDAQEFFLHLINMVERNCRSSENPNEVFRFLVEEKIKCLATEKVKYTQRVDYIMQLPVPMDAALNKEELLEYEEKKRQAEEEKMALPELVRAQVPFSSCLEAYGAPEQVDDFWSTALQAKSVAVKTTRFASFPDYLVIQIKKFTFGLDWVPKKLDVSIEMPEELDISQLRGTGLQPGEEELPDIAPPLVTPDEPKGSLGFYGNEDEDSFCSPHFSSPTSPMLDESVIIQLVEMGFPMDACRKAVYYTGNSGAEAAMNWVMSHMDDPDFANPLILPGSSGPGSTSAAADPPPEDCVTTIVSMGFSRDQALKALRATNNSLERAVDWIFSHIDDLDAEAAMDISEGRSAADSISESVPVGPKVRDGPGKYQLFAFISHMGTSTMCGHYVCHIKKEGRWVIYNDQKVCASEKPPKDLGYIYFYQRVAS
In short: as §1

USP54 = USP54 (UniProt Q70EL1)
In short: as §1

USP7 = USP7 (UniProt Q93009)
In short: as §1

USP8 = biological target: T5, USP8 (UniProt P40818)
T5 sequence (whole entry): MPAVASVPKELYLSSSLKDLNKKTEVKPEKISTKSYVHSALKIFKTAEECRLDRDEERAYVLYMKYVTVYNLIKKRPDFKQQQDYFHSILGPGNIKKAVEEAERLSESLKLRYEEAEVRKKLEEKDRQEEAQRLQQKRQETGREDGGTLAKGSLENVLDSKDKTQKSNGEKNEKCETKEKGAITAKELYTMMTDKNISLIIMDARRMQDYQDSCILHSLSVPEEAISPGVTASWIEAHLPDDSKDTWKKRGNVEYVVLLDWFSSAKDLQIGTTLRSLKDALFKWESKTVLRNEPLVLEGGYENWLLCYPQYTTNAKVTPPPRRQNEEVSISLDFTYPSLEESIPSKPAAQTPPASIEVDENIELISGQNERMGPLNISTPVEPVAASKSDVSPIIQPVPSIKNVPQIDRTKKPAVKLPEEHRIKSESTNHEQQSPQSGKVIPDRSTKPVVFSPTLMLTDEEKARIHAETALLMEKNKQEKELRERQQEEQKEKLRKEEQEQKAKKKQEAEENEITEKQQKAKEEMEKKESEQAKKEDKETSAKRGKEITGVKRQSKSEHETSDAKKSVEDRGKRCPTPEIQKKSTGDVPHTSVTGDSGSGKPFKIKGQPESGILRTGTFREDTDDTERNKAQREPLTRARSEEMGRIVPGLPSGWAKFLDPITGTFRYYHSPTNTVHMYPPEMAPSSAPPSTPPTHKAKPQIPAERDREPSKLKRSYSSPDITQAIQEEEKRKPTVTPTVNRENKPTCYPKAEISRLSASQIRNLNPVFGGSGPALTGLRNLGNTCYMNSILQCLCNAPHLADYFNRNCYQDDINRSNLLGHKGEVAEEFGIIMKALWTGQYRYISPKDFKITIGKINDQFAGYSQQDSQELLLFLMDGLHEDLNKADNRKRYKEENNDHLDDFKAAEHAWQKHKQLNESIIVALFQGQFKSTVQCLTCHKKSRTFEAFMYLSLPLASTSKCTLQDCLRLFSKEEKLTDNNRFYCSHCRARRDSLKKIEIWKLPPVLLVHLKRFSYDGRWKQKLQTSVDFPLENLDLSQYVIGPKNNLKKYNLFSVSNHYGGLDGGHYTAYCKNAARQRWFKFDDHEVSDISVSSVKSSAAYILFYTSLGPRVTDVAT
In short: as §1

USP9X = USP9X (UniProt Q93008)
In short: as §1

UniProt O00487 = biological target: UniProt O00487
In short: as §1

Measured: log2 ratio of Biotin-Ahx-Ub-VS probe labelling

Sequence of USP7 (Q93009 whole entry, looked up): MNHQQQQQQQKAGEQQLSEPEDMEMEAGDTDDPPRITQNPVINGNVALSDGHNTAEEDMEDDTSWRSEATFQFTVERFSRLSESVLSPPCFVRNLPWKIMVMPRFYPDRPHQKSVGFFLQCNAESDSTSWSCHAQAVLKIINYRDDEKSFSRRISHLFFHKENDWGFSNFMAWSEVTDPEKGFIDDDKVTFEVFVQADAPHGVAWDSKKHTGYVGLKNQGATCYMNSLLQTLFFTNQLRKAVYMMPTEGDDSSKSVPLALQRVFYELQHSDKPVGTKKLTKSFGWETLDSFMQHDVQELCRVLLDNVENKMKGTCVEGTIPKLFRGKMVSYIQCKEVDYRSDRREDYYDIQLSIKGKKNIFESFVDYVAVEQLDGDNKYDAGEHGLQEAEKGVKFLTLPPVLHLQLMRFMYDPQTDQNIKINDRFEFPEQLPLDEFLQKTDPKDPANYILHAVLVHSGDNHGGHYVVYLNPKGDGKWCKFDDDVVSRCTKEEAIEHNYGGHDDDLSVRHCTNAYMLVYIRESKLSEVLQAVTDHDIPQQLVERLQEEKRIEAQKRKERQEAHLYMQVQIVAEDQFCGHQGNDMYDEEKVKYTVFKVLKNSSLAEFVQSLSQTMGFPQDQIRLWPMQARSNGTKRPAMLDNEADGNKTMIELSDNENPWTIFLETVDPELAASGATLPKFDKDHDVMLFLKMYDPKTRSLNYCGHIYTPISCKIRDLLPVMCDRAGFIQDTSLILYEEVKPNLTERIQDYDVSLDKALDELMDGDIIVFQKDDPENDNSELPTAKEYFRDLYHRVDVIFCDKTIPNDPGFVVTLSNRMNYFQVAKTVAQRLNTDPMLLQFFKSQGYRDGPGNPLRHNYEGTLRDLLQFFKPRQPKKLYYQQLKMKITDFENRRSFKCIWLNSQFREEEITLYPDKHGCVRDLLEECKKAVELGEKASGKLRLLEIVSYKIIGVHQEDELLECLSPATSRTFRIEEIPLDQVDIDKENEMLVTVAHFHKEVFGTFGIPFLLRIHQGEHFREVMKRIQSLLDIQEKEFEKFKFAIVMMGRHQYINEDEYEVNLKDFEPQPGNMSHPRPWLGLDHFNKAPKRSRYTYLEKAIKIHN
Sequence of USP9X (Q93008 whole entry): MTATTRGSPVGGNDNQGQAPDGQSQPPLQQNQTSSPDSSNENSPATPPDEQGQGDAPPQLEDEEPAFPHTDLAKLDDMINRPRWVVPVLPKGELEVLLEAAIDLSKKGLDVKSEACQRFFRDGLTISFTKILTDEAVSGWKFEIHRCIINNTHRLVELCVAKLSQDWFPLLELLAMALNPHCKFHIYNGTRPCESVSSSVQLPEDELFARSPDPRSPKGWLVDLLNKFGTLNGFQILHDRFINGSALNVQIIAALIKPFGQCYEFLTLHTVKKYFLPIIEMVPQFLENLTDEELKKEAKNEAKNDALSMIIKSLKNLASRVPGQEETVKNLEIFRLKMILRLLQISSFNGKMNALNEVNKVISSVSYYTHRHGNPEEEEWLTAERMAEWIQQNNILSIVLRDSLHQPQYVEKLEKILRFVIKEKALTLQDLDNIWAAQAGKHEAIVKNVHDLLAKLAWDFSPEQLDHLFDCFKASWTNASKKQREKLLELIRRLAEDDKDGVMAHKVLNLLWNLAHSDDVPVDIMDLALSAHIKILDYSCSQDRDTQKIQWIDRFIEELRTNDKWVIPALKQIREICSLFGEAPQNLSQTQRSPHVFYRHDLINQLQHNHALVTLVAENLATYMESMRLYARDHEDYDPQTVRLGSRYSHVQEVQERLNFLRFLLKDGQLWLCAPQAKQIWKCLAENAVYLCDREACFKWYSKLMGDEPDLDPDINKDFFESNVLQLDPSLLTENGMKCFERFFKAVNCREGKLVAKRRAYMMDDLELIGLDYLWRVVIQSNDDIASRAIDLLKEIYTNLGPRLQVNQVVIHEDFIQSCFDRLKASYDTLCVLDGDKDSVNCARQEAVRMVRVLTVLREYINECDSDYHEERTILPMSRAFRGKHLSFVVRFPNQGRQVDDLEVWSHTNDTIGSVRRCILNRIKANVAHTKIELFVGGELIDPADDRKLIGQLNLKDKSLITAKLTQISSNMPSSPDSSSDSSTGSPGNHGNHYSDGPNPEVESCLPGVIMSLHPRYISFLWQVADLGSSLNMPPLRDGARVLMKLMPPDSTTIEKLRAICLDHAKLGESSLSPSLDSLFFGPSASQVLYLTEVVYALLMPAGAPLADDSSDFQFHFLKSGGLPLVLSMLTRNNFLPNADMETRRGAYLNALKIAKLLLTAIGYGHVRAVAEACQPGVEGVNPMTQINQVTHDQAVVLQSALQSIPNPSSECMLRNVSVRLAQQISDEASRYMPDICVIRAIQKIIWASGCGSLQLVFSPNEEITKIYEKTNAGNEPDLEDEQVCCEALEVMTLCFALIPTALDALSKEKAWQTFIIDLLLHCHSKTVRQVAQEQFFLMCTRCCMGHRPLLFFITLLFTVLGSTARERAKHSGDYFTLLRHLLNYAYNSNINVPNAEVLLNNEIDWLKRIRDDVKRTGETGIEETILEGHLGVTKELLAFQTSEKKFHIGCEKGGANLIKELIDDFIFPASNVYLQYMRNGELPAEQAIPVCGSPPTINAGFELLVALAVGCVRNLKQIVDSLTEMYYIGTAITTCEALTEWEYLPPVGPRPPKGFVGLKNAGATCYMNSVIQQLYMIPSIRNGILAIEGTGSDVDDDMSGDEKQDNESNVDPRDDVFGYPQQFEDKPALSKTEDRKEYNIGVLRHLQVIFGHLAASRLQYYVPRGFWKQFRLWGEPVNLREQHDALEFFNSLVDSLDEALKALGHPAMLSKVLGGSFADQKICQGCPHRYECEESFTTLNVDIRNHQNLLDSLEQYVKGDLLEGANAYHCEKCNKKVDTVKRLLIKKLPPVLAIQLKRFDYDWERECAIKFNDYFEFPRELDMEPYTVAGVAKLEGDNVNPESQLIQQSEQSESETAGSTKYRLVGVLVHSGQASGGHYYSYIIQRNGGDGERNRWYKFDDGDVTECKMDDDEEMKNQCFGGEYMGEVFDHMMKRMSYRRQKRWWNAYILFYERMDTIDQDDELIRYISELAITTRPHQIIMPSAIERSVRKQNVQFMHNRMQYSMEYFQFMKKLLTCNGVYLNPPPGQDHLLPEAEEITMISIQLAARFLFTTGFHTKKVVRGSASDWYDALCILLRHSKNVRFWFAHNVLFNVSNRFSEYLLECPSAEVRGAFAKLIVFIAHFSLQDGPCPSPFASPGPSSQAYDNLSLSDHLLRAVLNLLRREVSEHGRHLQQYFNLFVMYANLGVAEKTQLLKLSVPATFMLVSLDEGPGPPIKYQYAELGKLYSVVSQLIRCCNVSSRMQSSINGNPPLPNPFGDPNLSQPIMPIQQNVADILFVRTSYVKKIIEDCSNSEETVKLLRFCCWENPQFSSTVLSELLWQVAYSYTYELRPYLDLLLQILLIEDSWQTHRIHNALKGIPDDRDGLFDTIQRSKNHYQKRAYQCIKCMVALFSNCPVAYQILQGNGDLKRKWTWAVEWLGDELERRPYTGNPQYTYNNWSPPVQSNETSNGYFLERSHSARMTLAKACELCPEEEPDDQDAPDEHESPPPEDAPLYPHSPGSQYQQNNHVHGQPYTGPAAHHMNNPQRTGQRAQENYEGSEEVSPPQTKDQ
Sequence of UniProt O00487 (O00487 whole entry): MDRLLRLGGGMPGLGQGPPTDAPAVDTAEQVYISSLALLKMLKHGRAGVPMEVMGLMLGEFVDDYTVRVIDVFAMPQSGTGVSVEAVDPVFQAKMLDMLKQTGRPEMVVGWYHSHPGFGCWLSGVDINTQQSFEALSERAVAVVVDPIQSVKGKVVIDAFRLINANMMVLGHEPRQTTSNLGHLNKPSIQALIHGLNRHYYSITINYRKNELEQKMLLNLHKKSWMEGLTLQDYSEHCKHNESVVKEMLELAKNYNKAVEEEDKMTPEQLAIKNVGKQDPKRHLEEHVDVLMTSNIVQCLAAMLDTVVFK
Sequence of USP46 (P62068 whole entry): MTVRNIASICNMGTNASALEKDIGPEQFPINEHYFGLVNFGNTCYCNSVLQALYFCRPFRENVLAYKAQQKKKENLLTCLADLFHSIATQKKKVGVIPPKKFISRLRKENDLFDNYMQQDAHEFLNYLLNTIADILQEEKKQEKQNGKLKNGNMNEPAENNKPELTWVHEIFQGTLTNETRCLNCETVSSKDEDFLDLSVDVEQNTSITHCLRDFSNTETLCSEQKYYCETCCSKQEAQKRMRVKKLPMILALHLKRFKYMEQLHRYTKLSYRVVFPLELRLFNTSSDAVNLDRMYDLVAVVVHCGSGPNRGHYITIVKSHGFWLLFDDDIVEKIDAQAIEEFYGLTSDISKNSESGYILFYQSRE

O=C(CCl)N1CCC(OCc2ccccc2F)CC1
inactive: USP42 0.919 | USP46 0.155 | USP47 -0.138 | USP48 -0.151 | USP5 0.445 | USP54 -0.235 | USP7 -0.391 | USP8 0.124 | USP9X -0.0279 | UniProt O00487 0.075
